The campaign covered roughly 300,000 compounds. About 1,000 (0.33%) were called active. The sample holds actives, similar compounds and a random draw of the others, so the mix is not that of the screen. Rule as the data show it: active = inhibition above about 28%; inactive = the rest.

Our source for the inhibition values is PubChem BioAssay AID1950 (The Scripps Research Institute Molecular Screening Center, 2009).

This experiment deals with EBNA-1 (Epstein-Barr virus nuclear antigen 1), Human herpesvirus 4. Description: blockers of EBV EBNA-1 binding to DNA – biochemical, fluorescence polarization, primary screen (AID 1950). The following applies: EBNA-1 DNA binding, at 14.8 µM, stronger effect = higher value. (Polarisation of emitted light reports the rotation of a fluorescent probe.)
As a reminder, the inhibition is the drop in the measured response relative to a control, in per cent. Take `CCc1ccccc1OCC(=O)Nc1ccc2c(c1)OCCO2`: the inhibition is -5.94% (inactive).

Consider `CC(C)NC(=O)NC(=O)COC(=O)c1ccc(NC(=O)CC#N)cc1`, for which the inhibition was 8.39% (inactive).

Consider `CCOc1ccc(C(=O)NC(=S)Nc2ccc(NC(=O)C(C)C)cc2)cc1[N+](=O)[O-]`, for which the inhibition is 43.3% (active).

For the compound `O=C(CC(=O)N/N=C\c1cccc(Cl)c1Cl)NCc1ccccc1`, the inhibition is 0.69% (inactive).

As to `COc1cccc(N2CC(NS(=O)(=O)c3cccs3)CC2=O)c1` (stereo not drawn), the inhibition is -3.98% (inactive).

Turning to `N#Cc1ccc(N2Cc3ccccc3/C2=N/C(=O)Nc2ccc(Cl)cc2)cc1`, the inhibition is 73.5% (active).

Turning to `CCOC(=O)C1=C(C)Nc2nc3ccccc3n2C1c1cccs1` (stereo not drawn), the inhibition is 3.55% (inactive).

For the compound `COc1ccc([N+](=O)[O-])cc1NCC(=O)c1ccc(C)cc1`, the inhibition was 5.63% (inactive).

For the compound `O=C(NNC(=O)c1cc2c(s1)CCCC2)c1ccccc1`, the inhibition is 6.96% (inactive).

Consider `CC(=O)c1ccc(NC(=O)C2CC(=O)Nc3nc4ccccc4n32)cc1` (stereo not drawn), for which the inhibition is -7.52% (inactive).

For `Oc1ccccc1CNc1ncc(Br)cc1Br`, the inhibition was -8.83% (inactive).

Regarding `COc1ccc(-c2nonc2NC(=O)c2oc3ccc(F)cc3c2C)cc1OC`, the inhibition is 34.8% (active).

As for `CSc1nnc(SCc2nc3sc(C(=O)O)c(C)c3c(=O)[nH]2)s1`, the inhibition was 4.86% (inactive).

As to `COc1ccc2[nH]c3nc(SCC(=O)NC4CC4)nnc3c2c1`, the inhibition was -0.29% (inactive).

For `Cc1ccc(O)c(-c2cc(C(=O)Nc3c(C)n(C)n(-c4ccccc4)c3=O)[nH]n2)c1`, the inhibition is 8.89% (inactive).

Take `O=C(Cn1c(NCCO)nc2ccccc21)c1ccc(Cl)cc1Cl`: the inhibition was -13.3% (inactive).

For the compound `CCOc1ccc(OCC)c(NC(=O)C(NS(=O)(=O)c2ccc3c(c2)oc(=O)n3C)C(C)C)c1` (stereo not drawn), the inhibition was 38% (active).

With `N#Cc1c(NC(=O)CCCl)sc2c1CCCCC2`, the inhibition is -14.9% (inactive).

On to `C=CCNC(=S)/N=c1/ccccn1Cc1ccccc1`, for which the inhibition was 3.92% (inactive).

Consider `CC(=O)NC(CC(=O)Nc1nc(-c2ccccc2)c(C(C)=O)s1)c1ccccc1` (stereo not drawn), for which the inhibition is 6.2% (inactive).

On to `O=C(COC(=O)c1ncc(Cl)c(Cl)c1Cl)NCc1cccs1`, for which the inhibition is 4.36% (inactive).

`Cc1cccc(C(=O)Nc2ccc3c(c2)C(=O)N(CC(C)C)C3=O)c1`: the inhibition is -2.99% (inactive).

As to `CC(C)OC(=O)c1ccc(COc2ccc3ccc(=O)oc3c2)o1`, the inhibition is 0.87% (inactive).

As for `CCN(CC)Cc1csc2ccc(Br)cc12`, the inhibition was 5.3% (inactive).

Regarding `Cc1cc(OCC(=O)NCC(O)c2ccccc2)c2c(C)c(C)c(=O)oc2c1` (stereo not drawn), the inhibition is 3.74% (inactive).

With `CCOCCCN(C)C1CCN(C(=O)c2oc3ccccc3c2NC(=O)Cc2cccc([N+](=O)[O-])c2)CC1`, the inhibition is -6.1% (inactive).

Regarding `O=C(OCC1O[C@@H](OC(=O)c2cc(O)c(O)c(O)c2)[C@@H](OC(=O)c2cc(O)c(O)c(O)c2)[C@@H](OC(=O)c2cc(O)c(O)c(O)c2)[C@@H]1OC(=O)c1cc(O)c(O)c(O)c1)c1cc(O)c(O)c(O)c1` (stereo partly drawn), the inhibition is 36.5% (active).

As for `COC(=O)c1sc(NC(=O)c2ccc(OC)cc2OC)nc1C`, the inhibition is 5.25% (inactive).

As for `Cc1ccc(CNC(=O)c2cccnc2Cl)cc1`, the inhibition is -0.4% (inactive).

As to `Nc1ccc(S(=O)(=O)Nc2nccc(/C=C/c3ccc(Br)s3)n2)cc1`, the inhibition was 40.2% (active).

As to `C/C(=N\N=C(N)N)c1ccc(Cl)cc1`, the inhibition is 39.1% (active).

As to `CCCCNC(=O)c1onc(CSc2cccc(OC)c2)c1C(=O)O`, the inhibition was 8.58% (inactive).

`COc1ccccc1C(=O)COC(=O)CNS(=O)(=O)c1ccc(NC(C)=O)cc1`: the inhibition was 0.54% (inactive).

In the case of `CC/C(O)=C1\C(=O)CC(C)(C)CC1=NCCc1nc2ccccc2[nH]1`, the inhibition was 0.38% (inactive).

With `CC(C)C[C@H]1CN=C(Nc2ccccc2)N1CC1CCCCC1`, the inhibition is 0.22% (inactive).

For the compound `N#Cc1nc(N)nc(N(c2ccccc2)c2ccccc2)n1`, the inhibition is 32.2% (active).

With `O=C(Nc1cccc(Br)c1)c1ccc2snnc2c1`, the inhibition was -4.42% (inactive).

`COc1ccc(/C=C2\SC(=S)N(CCCC(=O)NC3CCCC3)C2=O)cc1OC`: the inhibition was -4.95% (inactive).

Take `CCOc1ccc(C(C(=O)NCCOC)N(CCOC)C(=O)CCC(=O)Nc2ccccn2)cc1` (stereo not drawn): the inhibition was -5.61% (inactive).

For `Cc1cccc(-n2c(=O)c3c(C)c(C)sc3n(CC(N)=O)c2=O)c1`, the inhibition is -0.9% (inactive).

For `CC(C)c1nnc(NC(=O)CCC(=O)N2CCN(c3cccc(Cl)c3)CC2)s1`, the inhibition is -2.44% (inactive).

As to `O=C(Nc1ccccc1)OCc1cn(-c2ccc(Cl)cc2)nn1`, the inhibition is 6.14% (inactive).

Regarding `O=C(NCc1ccccc1)[C@@H]1CSC2c3ccccc3C(=O)N21` (stereo partly drawn), the inhibition is -9.14% (inactive).

As to `Cn1c(=O)[nH]c(=O)c2c1[nH]c(=S)n2Cc1ccccc1`, the inhibition is 9.15% (inactive).

As to `CCC1CCCCN1C(=O)CSc1nc2c(c(=O)n1C)SC(C)C2` (stereo not drawn), the inhibition is -3.4% (inactive).

As to `CCCn1c2ccccc2c2cnn(CC(=O)NCCCN3CCCCC3CC)c(=O)c21` (stereo not drawn), the inhibition is -11.4% (inactive).

In the case of `Cc1ccc(O)c(/C=N/NC(=O)COc2ccc3c(C)cc(=O)oc3c2)c1`, the inhibition was 27.9% (active).

In the case of `CN(C)[C@@H]1C(=O)C(C(N)=O)=C(O)[C@@]2(O)C(=O)C3=C(O)c4c(O)ccc(Cl)c4[C@@H](O)[C@H]3C[C@@H]12`, the inhibition was 14.1% (inactive).

Regarding `COc1ccc2c(c1)C(C)=CC(C)(C)N2C(=O)CNCc1ccc2c(c1)OCO2`, the inhibition is 3.99% (inactive).

As for `O=C(NCCOc1cccnc1)c1ccc(OC2CCN(Cc3ccccn3)CC2)cc1`, the inhibition is 6.33% (inactive).

Regarding `COC(=O)c1ccccc1NC(=O)CSc1nc2c(c(=O)[nH]1)CCC2`, the inhibition was -3.59% (inactive).

In the case of `Cc1nc2ccc(S(=O)(=O)N(C)CC(=O)NC(C)c3ccccc3)cc2s1` (stereo not drawn), the inhibition was -7.08% (inactive).

For the compound `CCCCNC(=O)C1(O)c2ccccc2NC(=O)N1c1ccc(Cl)cc1` (stereo not drawn), the inhibition is -19.8% (inactive).

For `CCOc1cc(C2C(C(=O)c3ccco3)=C(O)C(=O)N2Cc2ccccc2)ccc1O` (stereo not drawn), the inhibition is 1.15% (inactive).

Regarding `COc1cccc(-n2c(SCC(=O)c3c[nH]c4ccccc34)nc3ccccc3c2=O)c1`, the inhibition is 46.8% (active).

Regarding `COc1ccc(C(=O)N[C@H](C(=O)NCc2ccccc2)C(C)C)cc1`, the inhibition is 5.98% (inactive).

Regarding `CCOC(=O)Cc1csc(NC(=O)COc2ccc3c(C)cc(=O)oc3c2)n1`, the inhibition is -2.07% (inactive).

Turning to `CC(Oc1ccc(Br)cc1)C(=O)NCC(c1ccco1)N1CCCCC1` (stereo not drawn), the inhibition is -5.29% (inactive).
